A short description of test [1]: growth inhibition of DIPG cells – cell-based, MIPE4.0 library, CellTiter-Glo luminescence, qHTS (AID 1347066; cut-off not given, nearly all actives have AC50 up to about 30 µM;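 further: cells exposed to compound for 48 hours before readout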). To be noted: SU-DIPG-VI viability, CellTiter-Glo ATP luminescence. Background: Cellular ATP, detected with luciferase, serves as a proxy for viable cell number.
A short description of test [2]: JHH-DIPG-1 glioma cell viability, MIPE5.0 library, CellTiter-Glo luminescence, qHTS (AID 1347067; cut-off not given, nearly all actives have AC50 up to about 26 µM;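 further: cells exposed to compound for 48 hours before readout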). To be noted: JHH-DIPG-1 glioma viability, CellTiter-Glo ATP luminescence.
The nature of test [3]: growth inhibition of DIPG cells – cell-based, MIPE5.0 library, qHTS (AID 1347068; cut-off not given, nearly all actives have IC50 up to about 30 µM). To be noted: SU-DIPG-XXV viability. On the technique in general: qHTS replaces the single test concentration by a dilution series.
Test [4] in a line: viability loss with induced miR-34 in A549 – imaging, A549 dox-inducible miR-34, nuclei and caspase counts, primary screen (AID 1347080;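 active means compounds whose cell count with miR-34 switched on is under 0.7 times the count with it off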). The note with it: A549 miR-34 inducible, Hoechst nuclei count, 48 h.
Test [5] is described as follows: MELAS cybrid and Rieske KO viability enhancers – cell-based, MELAS cybrids, Rieske KO mouse fibroblasts, CellTiter-Glo, primary screen (AID 1508586;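 active means mean z-score across replicates of 1.96 or higher in either the MELAS or the Rieske mutant cell line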;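 further: z relative to plate mean and SD of compound and empty wells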). The note with it: low glucose.
Test [6] can be described thus: viability loss in pontine glioma line – cell-based, SU-DIPG-XXV, MIPE5.0, CellTiter-Glo, qHTS, dose response (AID 1347065; cut-off not given, nearly all actives have AC50 up to about 26 µM;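 further: cells exposed to compound for 48 hours before ATP readout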). To be noted: CellTiter-Glo ATP luminescence.
A short description of test [7]: chitosan synthesis blockers in C. neoformans – flow cytometry, Cibacron Brilliant Red staining (AID 1347148; call rule not given here;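 further: compound exposure lasted three days at 37 degrees C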). The note with it: Cryptococcus neoformans chitosan, stronger effect = lower value; at 10 µM unless noted. Background: Flow cytometry measures light scatter and fluorescence of single cells or particles in a stream.
Test [8] can be described thus: blockers of cellular phospholipid synthesis – cell-based, LOPAC library, screen 4, primary screen (AID 1347384; call rule not given here). The note with it: animal cells, phospholipid biosynthesis inhibition screen; at 10 µM.
A short description of test [9]: drug combination growth inhibition, ovarian cancer – cell-based, oncology-focused library, rucaparib conditional, profiling panel (AID 1508598). The note with it: patient-derived ovarian cancer cells, CellTiter-Glo viability, 144 h, stronger effect = lower value.
Setting [10] is: stronger effect = lower value, cell number ratio, induced over uninduced.
Setting [11] is: measured here: relative caspase fold change +Dox/-Dox.
The mark [12] stands for this setting: measured here: total cells with miR-34 induction, stronger effect = lower value.
Where [13] appears, read: measured here: total cells without miR-34 induction.
Where [14] appears, read: MELAS cybrid survival, CellTiter-Glo 48 h, stronger effect = higher value.
[15] abbreviates: Rieske KO mouse fibroblast survival, CellTiter-Glo 72 h.

One may read the viability as a read-out of living cells in per cent, often relative to untreated cells. The term AC50 denotes the concentration at which the activity in the assay is half-maximal.

SMILES strings stand for the structures. Several values for one entry are separate records, joined by “and”; a condition that tells them apart may be missing. Equal values may be shown once. Results filed as inconclusive are left out. Activity calls are given as the source filed them.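 How the source made its calls, unless noted: active means normalized viability below 100% at a tested concentration; inactive means the rest.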

Turning to `O=C(NC(Cc1cc(=O)[nH]c2ccccc12)C(=O)O)c1ccc(Cl)cc1` (stereo not drawn), the molecule was called inactive in test [1], in test [2] and in [3]. Besides, the fold change was 0.898 (inactive) and 0.888 (inactive) in test [4] (setting [10]); 0.965 and 1.15 in [4] (setting [11]). Besides, the cell count was 8440 and 9630 in test [4] (setting [12]); 9400 and 10800 in test [4] (setting [13]). The z-score was -0.219 (inactive) and -0.0914 (inactive) and 0.278 (inactive) in test [5] (setting [14]); 0.648 and -0.845 and -0.0622 in [5] (setting [15]).
`O=c1c(O)c(-c2ccc(O)c(O)c2)oc2cc(O)cc(O)c12`: the call in [6], in test [2], in test [3] and in test [8] was inactive. Moreover, the fold fluorescence in test [7] was 2.95 [at 165.4 µM] (active). Besides, the z-score in test [5] (setting [14]) is -0.4 (inactive) and -0.42 (inactive); in test [5] (setting [15]), -1.01 and 0.378. In addition, the viability in [9] (at 0.000305 µM, OCI-C5x cells, with rucaparib 10 µM, 100% = cells with rucaparib alone) was 118% (inactive); in test [9] (at 0.000305 µM, OCI-C5x cells, without rucaparib), 113% (inactive); in test [9] (at 0.000305 µM, OCI-P5x cells, with rucaparib 20 µM, 100% = cells with rucaparib alone), 92% (active); in [9] (at 0.000305 µM, OCI-P5x cells, without rucaparib) it was 92.3% (active); in [9] (at 0.00122 µM, OCI-C5x cells, with rucaparib 10 µM, 100% = cells with rucaparib alone) it was 122% (inactive); in test [9] (at 0.00122 µM, OCI-C5x cells, without rucaparib), 119% (inactive). In addition, the viability in [9] (at 0.00122 µM, OCI-P5x cells, with rucaparib 20 µM, 100% = cells with rucaparib alone) is 97.3% (active); in test [9] (at 0.00122 µM, OCI-P5x cells, without rucaparib) it was 102% (inactive); in [9] (at 0.00488 µM, OCI-C5x cells, with rucaparib 10 µM, 100% = cells with rucaparib alone), 117% (inactive); in [9] (at 0.00488 µM, OCI-C5x cells, without rucaparib) it was 129% (inactive); in test [9] (at 0.00488 µM, OCI-P5x cells, with rucaparib 20 µM, 100% = cells with rucaparib alone), 104% (inactive); in test [9] (at 0.00488 µM, OCI-P5x cells, without rucaparib) it was 105% (inactive). Also, the viability in test [9] (at 0.0195 µM, OCI-C5x cells, with rucaparib 10 µM, 100% = cells with rucaparib alone) was 127% (inactive); in [9] (at 0.0195 µM, OCI-C5x cells, without rucaparib), 125% (inactive); in [9] (at 0.0195 µM, OCI-P5x cells, with rucaparib 20 µM, 100% = cells with rucaparib alone), 105% (inactive); in [9] (at 0.0195 µM, OCI-P5x cells, without rucaparib), 105% (inactive); in test [9] (at 0.0781 µM, OCI-C5x cells, with rucaparib 10 µM, 100% = cells with rucaparib alone) it was 114% (inactive); in [9] (at 0.0781 µM, OCI-C5x cells, without rucaparib), 125% (inactive). Further, the viability in test [9] (at 0.0781 µM, OCI-P5x cells, with rucaparib 20 µM, 100% = cells with rucaparib alone) is 105% (inactive); in test [9] (at 0.0781 µM, OCI-P5x cells, without rucaparib), 109% (inactive); in test [9] (at 0.313 µM, OCI-C5x cells, with rucaparib 10 µM, 100% = cells with rucaparib alone), 111% (inactive); in [9] (at 0.313 µM, OCI-C5x cells, without rucaparib), 127% (inactive); in [9] (at 0.313 µM, OCI-P5x cells, with rucaparib 20 µM, 100% = cells with rucaparib alone), 101% (inactive); in [9] (at 0.313 µM, OCI-P5x cells, without rucaparib) it was 112% (inactive). Moreover, the viability was 111% (inactive) in [9] (at 1.25 µM, OCI-C5x cells, with rucaparib 10 µM, 100% = cells with rucaparib alone); 125% (inactive) in test [9] (at 1.25 µM, OCI-C5x cells, without rucaparib); 103% (inactive) in [9] (at 1.25 µM, OCI-P5x cells, with rucaparib 20 µM, 100% = cells with rucaparib alone); 107% (inactive) in [9] (at 1.25 µM, OCI-P5x cells, without rucaparib); 109% (inactive) in test [9] (at 5 µM, OCI-C5x cells, with rucaparib 10 µM, 100% = cells with rucaparib alone); 120% (inactive) in test [9] (at 5 µM, OCI-C5x cells, without rucaparib). For the same molecule, the viability in [9] (at 5 µM, OCI-P5x cells, with rucaparib 20 µM, 100% = cells with rucaparib alone) was 90.4% (active); in test [9] (at 5 µM, OCI-P5x cells, without rucaparib), 107% (inactive).
Take `OC[C@H]1O[C@@H](O[C@@H]2[C@@H](CO)O[C@](O)(CO)[C@H]2O)[C@H](O)[C@@H](O)[C@H]1O`: the call in test [1], in [2] and in [3] was inactive. In addition, the figures for the fold change in test [4] (setting [10]) and in test [4] (setting [11]) were 0.922 (inactive) and 1.95, respectively. Besides, the cell count in [4] (setting [12]) was found to be 11500; in [4] (setting [13]) it was 12500.
Consider `O=C1CCc2cc(OCCCCc3nnnn3C3CCCCC3)ccc2N1`, for which the outcome in test [6], in test [2] and in [8] was inactive. Besides, the z-score is -0.457 (inactive) and 0.645 (inactive) in [5] (setting [14]); 0.52 and 0.278 in test [5] (setting [15]).
For `CC1=C(C(=O)O)N2C(=O)[C@@H](NC(=O)[C@H](N)C3=CCC=CC3)[C@H]2SC1`, the result in test [1] was inactive.
In the case of `C#C[C@]1(O)CC[C@H]2[C@@H]3[C@H](C)CC4=C(CCC(=O)C4)[C@H]3CC[C@@]21C`, the call in test [6] and in test [3] was inactive. For the same molecule, the fold change is 0.908 (inactive) and 0.883 (inactive) in [4] (setting [10]); 0.948 and 1.2 in test [4] (setting [11]). Also, the cell count is 5910 and 8230 in test [4] (setting [12]); 6510 and 9320 in test [4] (setting [13]). Further, the z-score is 0.727 (inactive) and 0.175 (inactive) in [5] (setting [14]); 0.291 and -0.0373 in [5] (setting [15]).
On to `CCCOc1ccc2nc(NC(=O)OC)[nH]c2c1`, for which the AC50 was 0.235 µM (active) in test [6] and 0.295 µM (active) in test [2]. Moreover, the fold change in test [4] (setting [10]) was 1.06 (inactive) and 1 (inactive); in test [4] (setting [11]) it was 1.87 and 1.28. Besides, the cell count in [4] (setting [12]) was 2370 and 1800; in test [4] (setting [13]) it was 2250 and 1790. The z-score was -1.88 (inactive) and -2.12 (inactive) in test [5] (setting [14]); -0.332 and 1.54 in test [5] (setting [15]).
For `COc1cc(/C=C/C(=O)CC(=O)/C=C/c2ccc(O)c(OC)c2)ccc1O`, the AC50 in test [6] was 20.9 µM (active). The results for the fold change in test [4] (setting [10]) and in test [4] (setting [11]) were 0.955 (inactive) and 1.47, respectively. Besides, the cell count in test [4] (setting [12]) was 6170; in test [4] (setting [13]), 6460. For the same molecule, the fold fluorescence in test [7] is 8.92 [at 135.7 µM] (inactive).
Regarding `C[C@H]1O[C@@H](n2cc(F)c(=O)[nH]c2=O)[C@H](O)[C@@H]1O`, the molecule was classed as inactive in test [1], in test [2], in [3] and in test [8]. The fold change in test [4] (setting [10]) is 1.04 (inactive) and 0.788 (inactive); in test [4] (setting [11]) it was 0.632 and 1.14. Moreover, the cell count was 3620 and 3400 in test [4] (setting [12]); 3490 and 4310 in [4] (setting [13]). The z-score in [5] (setting [14]) is 0.0159 (inactive); in test [5] (setting [15]) it was -0.832.
As to `O=C1N(c2ccccc2)c2ccccc2C1(Cc1ccncc1)Cc1ccncc1`, the call in [1], in test [2], in [3] and in test [8] was inactive. For the same molecule, the fold change was 1.1 (inactive) and 0.81 (inactive) and 0.995 (inactive) in test [4] (setting [10]); 1.28 and 1.84 and 1.46 in [4] (setting [11]). Besides, the cell count is 10000 and 7730 and 7820 in test [4] (setting [12]); 9180 and 9540 and 7860 in test [4] (setting [13]).
On to `Cc1cc(C2CCCCC2)n(O)c(=O)c1`, for which the AC50 in test [6] was 2.35 µM (active); in test [2], 2.63 µM (active). Further, the z-score in test [5] (setting [14]) is 0.334 (inactive) and 0.408 (inactive) and 0.404 (inactive); in test [5] (setting [15]) it was -0.762 and -0.715 and 0.148.
With `O=C1CCc2ccc(OCCCCN3CCN(c4cccc(Cl)c4Cl)CC3)cc2N1`, the AC50 in [6] is 13.2 µM (active). The z-score was -0.393 (inactive) and -1.22 (inactive) and -0.905 (inactive) in [5] (setting [14]); 0.269 and 1.31 and -0.2 in test [5] (setting [15]).
For the molecule `NCCCCCC(=O)O`, the result in test [6], in test [2], in test [3] and in [8] was inactive. Also, the z-score in [5] (setting [14]) was -0.274 (inactive) and -0.333 (inactive); in test [5] (setting [15]), -0.165 and -1.21.
In the case of `CNC[C@H](O)[C@@H](O)[C@H](O)[C@H](O)CO`, the call in test [1], in [2] and in [3] was inactive. Besides, the fold change is 0.909 (inactive) in [4] (setting [10]) and 1.1 in test [4] (setting [11]). In addition, the values for the cell count in test [4] (setting [12]) and in test [4] (setting [13]) were 9480 and 10400, respectively. The z-score is 0.108 (inactive) and -0.495 (inactive) in test [5] (setting [14]); -0.764 and -1.1 in test [5] (setting [15]).

The record behind these values is PubChem BioAssay.
